Inconclusive results are not listed. The source made the active and inactive calls. The call rests on the fitted dose curve; in most records, active means well fitted curve in the direction sought with a large enough effect; inconclusive means small, poorly fitted or top-dose-only effect, or another doubt; inactive means no such curve, though single readings can be large; an effect the other way counts as inactive or inconclusive.
Assays:
[1] = Quantitative High-Throughput drug screen in 47 multiple myeloma cell lines against the NCATS MIPE library collection: EJM_DSMZ cell viability assay (AID 1918926; further: nearly all actives have a fitted effect of over 30% in size)
Summary of the method: (§1)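 We plated 500 myeloma cells per well, pinned in MIPE 4.0 compounds, and incubated for 48 hours at 37C. ATP was then quantified with CellTiter-Glo, with DMSO and media-only wells defining 100% and 0%.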

[2] = Quantitative High-Throughput drug screen in 47 multiple myeloma cell lines against the NCATS MIPE library collection: AMO1_DSMZ cell viability assay (AID 1918927; further: nearly all actives have a fitted effect of over 30% in size)
Summary of the method: as §1

[3] = Quantitative High-Throughput drug screen in 47 multiple myeloma cell lines against the NCATS MIPE library collection: ARD_JJKsccE7 cell viability assay (AID 1918929)
Summary of the method: as §1

[4] = Quantitative High-Throughput drug screen in 47 multiple myeloma cell lines against the NCATS MIPE library collection: Karpas620_DSMZ cell viability assay (AID 1918959); further: nearly all actives have a fitted effect of over 30% in size
Summary of the method: (§2)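 Viability readout: CellTiter-Glo luminescence following 5 min room-temperature incubation with reagent. Prior exposure: 48 h, 37C, humidified 5% CO2, 500 cells per well.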

[5] = Quantitative High-Throughput drug screen in 47 multiple myeloma cell lines against the NCATS MIPE library collection: KMM1_JCRB cell viability assay (AID 1918960); further: nearly all actives have a fitted effect of over 30% in size
Summary of the method: (§3)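 Myeloma cells, 500 per well, were exposed to MIPE 4.0 drugs by pin transfer for 48 h at 37 °C, 5% CO2. Viability was read as ATP luminescence with CellTiter-Glo, normalised to DMSO-only (100%) and medium-only (0%) wells.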

[6] = Quantitative High-Throughput drug screen in 47 multiple myeloma cell lines against the NCATS MIPE library collection: KHM11_PLB cell viability assay (AID 1918962); further: nearly all actives have a fitted effect of over 35% in size
Summary of the method: as §2

[7] = Quantitative High-Throughput drug screen in 47 multiple myeloma cell lines against the NCATS MIPE library collection: JIM3_ECACC cell viability assay (AID 1918963; further: nearly all actives have a fitted effect of over 35% in size)
Summary of the method: as §2

[8] = Quantitative High-Throughput drug screen in 47 multiple myeloma cell lines against the NCATS MIPE library collection: ARP1_JJKsccF8 cell viability assay (AID 1918928; further: nearly all actives have a fitted effect of over 40% in size)
Summary of the method: as §3

[9] = Quantitative High-Throughput drug screen in 47 multiple myeloma cell lines against the NCATS MIPE library collection: JIM1_ECACC cell viability assay (AID 1918964)
Summary of the method: as §1

[10] = Quantitative High-Throughput drug screen in 47 multiple myeloma cell lines against the NCATS MIPE library collection: Karpas417_ECACC cell viability assay (AID 1918961); conditions: Karpas417 myeloma viability, CellTiter-Glo ATP luminescence, 48 h; viability (% of DMSO): at 45.8 µM (top of the series)
Summary of the method: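 Approved and investigational drugs from MIPE 4.0 were added by pin tool to 500 cells per well. After 48 hours at 37C, ATP-based CellTiter-Glo luminescence indicated remaining viability.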
Potency means the concentration at half of the fitted maximal effect.

Row | SMILES | Potency [1] | Potency [2] | Potency [3] | Potency [4] | Potency [5] | Potency [6] | Potency [7] | Potency [8] | Potency [9] | Potency [10]
1 | NC[C@H]1O[C@H](O[C@@H]2[C@@H](O)[C@@H](O[C@H]3O[C@H](CO)[C@@H](O)[C@H](N)[C@@H]3O)[C@H](N)C[C@@H]2N)[C@H](O)[C@@H](O)[C@H]1O | inactive | inactive | inactive | inactive | inactive | inactive | inactive |  |  | 
2 | CCN1CCC(n2cc(CNc3cc(Cl)c4ncc(C#N)c(Nc5ccc(F)c(Cl)c5)c4c3)nn2)CC1 | 10.5 µM (active) | 6.62 µM (active) | 5.9 µM (active) | 5.9 µM (active) | inactive | 16.6 µM (active) | 14.8 µM (active) |  |  | 
3 | N=C1SC(=Cc2ccc(-c3ccc4c(c3)C(=O)NC4=O)o2)C(=O)N1c1ccc(Br)cc1 | 4.18 µM (active) | inactive |  | inactive |  |  |  | 3.32 µM (active) | inactive | 
4 | CC(C)C[C@@H](N)[C@H](O)C(=O)N[C@H](C(=O)N[C@H](C(=O)N[C@@H](CC(=O)O)C(=O)O)C(C)C)C(C)C | inactive | inactive |  | inactive | inactive |  | 20.9 µM (active) | inactive | inactive | 
5 | CN1CCN(c2cccc(Nc3nc4c(-c5ccc(S(C)(=O)=O)cc5)cccn4n3)c2)CC1 | 4.18 µM (active) | 4.18 µM (active) | 1.32 µM (active) | 0.833 µM (active) | 1.66 µM (active) | 2.35 µM (active) | 2.96 µM (active) |  | 0.662 µM (active) | 
6 | C=C1c2cccc(O)c2C(O)=C2C(=O)[C@@]3(O)C(O)=C(C(N)=O)C(=O)[C@@H](N(C)C)[C@@H]3[C@@H](O)[C@H]12 | 9.35 µM (active) | inactive |  | inactive | inactive | inactive | 16.6 µM (active) | 23.5 µM (active) |  | 
7 | COc1ccc2ccc(=O)oc2c1CC=C(C)C | 1.48 µM (active) | 13.2 µM (active) |  | 16.6 µM (active) |  |  | inactive | 8.33 µM (active) |  | 
8 | COc1cccc(OC)c1-c1cc(C(=O)NC2(C(=O)O)C3CC4CC(C3)CC2C4)nn1-c1ccnc2cc(Cl)ccc12 (stereo unspecified) | inactive | inactive | inactive | inactive |  | inactive | inactive |  |  | 
9 | C[C@@H]1O[C@@H](O[C@H]2CC[C@@]3(C)[C@H](CC[C@@H]4[C@H]3C[C@@H](O)[C@]3(C)[C@@H](C5=CC(=O)OC5)CC[C@]43O)C2)C[C@H](O)[C@@H]1O[C@H]1C[C@H](O)[C@H](O[C@H]2C[C@H](O)[C@@H](O)[C@@H](C)O2)[C@H](C)O1 (stereo in doubt) | 0.27 µM (active) | 0.0679 µM (active) |  | 0.171 µM (active) | 0.0762 µM (active) | 0.152 µM (active) | 0.191 µM (active) | 0.171 µM (active) | 0.0679 µM (active) | 
10 | C[C@@H]1C[C@H]2[C@@H]3CCC4=CC(=O)C=C[C@]4(C)[C@@]3(F)[C@@H](O)C[C@]2(C)[C@@]1(O)C(=O)CO | inactive | inactive |  | inactive |  |  | inactive | 0.0235 µM (active) | inactive | 
11 | O=C(O)C1=CC(O)C(O)[C@H](O)C1 (stereo partly specified) | inactive | inactive | inactive | inactive | inactive | inactive | inactive |  |  | 
12 | COc1cc2c(cc1Cc1cccc(Cl)c1F)c(=O)c(C(=O)O)cn2[C@H](CO)C(C)C | 20.9 µM (active) |  |  |  |  |  | 20.9 µM (active) | 16.6 µM (active) |  | 
13 | CN1C(=O)C[C@H](C(=O)N[C@@H](Cc2cnc[nH]2)C(=O)N2CCC[C@@H]2C(N)=O)NC1=O | inactive |  | inactive | inactive |  | inactive |  |  |  | 
14 | O=c1[nH]c(=O)n([C@H]2C[C@@H](O)[C@@H](CO)O2)cc1C(F)(F)F | 1.66 µM (active) |  | 1.32 µM (active) | inactive |  |  | inactive |  |  | 
15 | Cc1cc(OCCCS(C)(=O)=O)cc(C)c1-c1cccc(COc2ccc3c(c2)OC[C@H]3CC(=O)O)c1 | inactive |  | inactive | 5.9 µM (active) |  |  | 14.8 µM (active) |  | inactive | 
16 | O=c1[nH]c(=O)n([C@H]2C[C@@H](O)[C@@H](CO)O2)cc1I | inactive |  |  | inactive |  |  |  | inactive | inactive | 
17 | OC1CCC(Nc2ncc3nc(Nc4c(F)cc(F)cc4F)n([C@@H]4CCOC4)c3n2)CC1 (stereo partly specified) | 0.0012 µM (active) |  |  | inactive | 11.8 µM (active) |  |  | 33.2 µM (active) | 16.6 µM (active) | 
18 | CO[C@H]1O[C@@H]2O[C@@]3(C)CC[C@@H]4[C@@H](C)CC[C@@H]([C@H]1C)[C@@]24OO3 | 1.48 µM (active) |  |  |  | 1.32 µM (active) |  |  | 16.6 µM (active) |  | 
19 | NC(=O)c1ncn([C@@H]2O[C@H](CO)[C@@H](O)[C@@H]2O)n1 | inactive |  | inactive | inactive |  | inactive | inactive |  | inactive | 
20 | Cc1cc2nc3c(=O)[nH]c(=O)nc-3n(CC(O)C(O)C(O)CO)c2cc1C (stereo unspecified) | 1.18 µM (active) |  |  |  |  |  | inactive | 4.69 µM (active) |  | 
21 | O=C(Nc1ncc(SCCN2CCCC2)s1)[C@]1(c2ccc(S(=O)(=O)C3CC3)cc2)C[C@@H]1C1CCCCC1 | 18.7 µM (active) |  |  | 8.33 µM (active) |  | 16.6 µM (active) | 20.9 µM (active) | 26.4 µM (active) | 6.62 µM (active) | 
22 | Cn1c(=O)c(Oc2ccc(F)cc2F)cc2cnc(NC3CCOCC3)nc21 | inactive |  | 0.0074 µM (active) | inactive |  |  | inactive |  |  | 
23 | c1cc(OCCN2CCCCC2)cc(-c2n[nH]c3ccc(-c4ncn[nH]4)cc23)c1 | 33.2 µM (active) |  | 2.35 µM (active) | inactive |  | 14.8 µM (active) | 18.7 µM (active) |  |  | 
24 | Cc1cnc(Nc2cccc(CN3CCOCC3)c2)nc1Nc1cccc(S(=O)(=O)NC(C)(C)C)c1 | 10.5 µM (active) |  |  | 4.69 µM (active) |  | 13.2 µM (active) | 2.96 µM (active) | 5.26 µM (active) |  | 0.662 µM (active)

Reference: PubChem BioAssay (NCATS)
